Shown is part of a subset that was picked to be rich in hits.
CD11b adhes inh = blocks human CD11b/CD18 adhesion to fibrinogen. AID 1497. 93,000 tested, 0.54% active. P05107+P11215. inhibition, % at 10 µM. K562 CD11b/CD18 adhesion to fibrinogen, ATPlite luminescence; Mn2+ added to activate the integrin;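 active = primary inhibition of 50% or more at 10 µM, then 40% or more on retest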
Target sequence (P05107 whole entry, looked up, other chains not shown): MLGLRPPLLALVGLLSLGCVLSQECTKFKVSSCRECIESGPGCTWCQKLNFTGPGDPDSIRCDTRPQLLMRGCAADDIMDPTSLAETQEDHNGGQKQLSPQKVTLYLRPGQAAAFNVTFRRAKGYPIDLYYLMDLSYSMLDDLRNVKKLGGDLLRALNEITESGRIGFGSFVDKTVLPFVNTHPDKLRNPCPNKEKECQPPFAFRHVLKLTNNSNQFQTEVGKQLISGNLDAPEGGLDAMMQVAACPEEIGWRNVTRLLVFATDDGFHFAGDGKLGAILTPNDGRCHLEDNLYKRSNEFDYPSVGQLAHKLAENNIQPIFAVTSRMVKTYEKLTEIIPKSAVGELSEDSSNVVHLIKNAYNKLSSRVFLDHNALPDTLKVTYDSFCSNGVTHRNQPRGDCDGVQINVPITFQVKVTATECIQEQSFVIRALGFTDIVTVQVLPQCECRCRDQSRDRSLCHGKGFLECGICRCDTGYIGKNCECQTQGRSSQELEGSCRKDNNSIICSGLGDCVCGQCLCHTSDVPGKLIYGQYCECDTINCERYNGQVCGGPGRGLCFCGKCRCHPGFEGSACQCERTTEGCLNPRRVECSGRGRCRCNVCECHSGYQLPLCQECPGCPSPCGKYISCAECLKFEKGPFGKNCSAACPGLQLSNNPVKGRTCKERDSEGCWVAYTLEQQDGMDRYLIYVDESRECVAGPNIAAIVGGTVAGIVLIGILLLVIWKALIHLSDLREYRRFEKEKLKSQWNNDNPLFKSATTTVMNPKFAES
Mac1 fbg enh = increases human CD11b/CD18 adhesion to fibrinogen | K562 CD11b/CD18 adhesion to fibrinogen, ATPlite luminescence | activation, % at 10 µM | 93,000 tested, 0.07% active;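 active = 10 µM primary screen giving 50% or more activity, confirmed by 40% or more on retest at that dose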
E coli WT exp = E. coli BW25113 growth inhibition, expanded screen; OD600 absorbance; growth inhibition, % at 100 µM; 98,000 tested, 0.15% active; AID 710;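 active = growth inhibition above about 50% at one test dose, limit read from the data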;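 also: growth measured after 20 h incubation at 37 °C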
Cav32 inh = human Cav3.2 channel inhibition, primary screen | Cav3.2-expressing cells, Fluo-4 calcium fluorescence FDSS; active compounds read low | AID 449739 | O95180 | 100,000 tested, 4% active | B-score at 10 µM;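 active = single-dose well whose peak fluorescence ratio is a statistical outlier from its plate by either plate-standardised score or position-corrected B-score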
Active calls of the source: *; · = no result given.

SMILES	CD11b adhes inh	Mac1 fbg enh	E coli WT exp	Cav32 inh
N#C/C(=N\Nc1ccc(Cl)cc1)C(=O)c1ccccc1	94*	-8	-2	-5.5*
CCCCOC(=O)Nc1cc(OC)c(Cl)cc1OC	-15	-2	-5	-2.5*
Clc1ccc(CSc2nc3ccncc3[nH]2)cc1	88*	-18	9	0.17
Cc1c(N=Cc2c(O)n(C3CCCCC3)c(=O)[nH]c2=O)c(=O)n(-c2ccccc2)n1C	-14	-2	5	1.3
COc1cccc(C2c3c(-c4ccccc4)n[nH]c3C(=O)N2c2ccc(C(=O)O)cc2)c1 (centres undefined)	·	·	0	1.2
COc1cccc(-c2cc(C(=O)Nc3c(C)nn(Cc4ccccc4C)c3C)no2)c1	-4	1	-6	-3.9*
CC(C)CCNC(=O)Cn1c2c(c(-c3ccccc3Cl)cc1=O)CCC2	18	1	1	-1.6
CCOC(=O)c1cnn(CCOC(=O)C2CC2)c1NC(=O)C1CC1	-6	-3	-3	-3.6*
COc1ccc(NC(=O)[C@@H]2CC=C[C@@H]3CCN(C4CCCCC4)C(=O)[C@@H]32)cc1	·	·	·	0.14
O=C(NNC1=C(C(=O)C(F)(F)F)CCC1)c1cccc(Cl)c1	99*	-7	32	-7.6*
Cc1ccc(Nc2nnc(SCC(=O)NCCN3C(=O)CSC3=O)s2)cc1	-11	2	·	·
Cc1ccc(C)c(NC(=S)NC(NC(=O)/C=C/c2ccccc2)C(Cl)(Cl)Cl)c1 (centres undefined)	-12	-2	-9	-6.9*
CC(NC(=O)C1(C)CC1(Br)Br)C(C)(C)C (centres undefined)	·	·	-2	1.5
Cc1[nH]c2ccccc2c1C1(O)C(=O)N(C(C)C)c2ccccc21 (centres undefined)	-6	-7	2	-2.9
O=C(CN1CCC(n2nnc3cc(F)ccc32)CC1)Nc1ccc2c(c1)CCC2	-41	-3	4	-5.6*
COc1ccc(-c2cc(C(=O)Nc3c(C)nn(Cc4ccccc4)c3C)no2)cc1	0	-6	-4	-1.3
Cc1ccc(S(=O)(=O)NCC(=O)OCC(=O)Nc2ncc(Cl)cc2Cl)cc1	-40	-4	1	1.1
Cc1onc(-c2ccccc2Cl)c1C(=O)N(Cc1nc(-c2ccccc2)no1)C1CCCCC1	-38	-3	-8	-3.5
c1coc(CNc2nc(N3CCCCC3)nc3ccccc23)c1	0	-3	31	-4.3*
COC(=O)c1ccccc1NC(=O)CSCC(=O)Nc1ccccc1	-1	1	8	0.7
CC1(C)C=Cc2cc(-c3coc4cc(O)cc(O)c4c3=O)cc(O)c2O1	·	·	·	0.82
O=C(C1CCCN(S(=O)(=O)Cc2ccccc2)C1)N1CCC(Cc2ccccc2)CC1 (centres undefined)	2	0	-5	-5.5*
Oc1c(C(Nc2ccccn2)c2ccccn2)ccc2cccnc12 (centres undefined)	-5	-2	54*	·
CCOC(=O)C1CCN(CC(=O)Nc2c(C(=O)OC)[nH]c3ccc(Cl)cc23)CC1	24	-2	-11	-1.4
CCOC(=O)C1=C(N)OC2=C(C(=O)CC(C)(C)C2)C1C1CCCCC1 (centres undefined)	-7	-1	-3	-9*
SMILES	CD11b adhes inh	Mac1 fbg enh	E coli WT exp	Cav32 inh
COCCCN1C(=O)c2[nH]nc(-c3ccccc3O)c2C1c1cccc(Cl)c1 (centres undefined)	2	0	-2	-6.4*
COc1ccc(-c2nnc(NC(=O)c3cc(Cl)ccc3Cl)o2)cc1	-11	-2	1	-5.2*
Cc1cccc2c(SCC(=O)NCC3CCCO3)nc(-c3ccc(F)cc3)nc12 (centres undefined)	·	·	-6	-0.71
O=C(CN(Cc1ccc(Cl)c(Cl)c1)S(=O)(=O)c1ccccc1)N/N=C\c1ccc2c(c1)OCO2	12	3	-14	-0.31
CCCCCC(=O)N/N=C/c1ccc([N+](=O)[O-])o1	·	·	60*	-0.033
CC1=C(C(=O)Nc2ccccc2)C(c2ccco2)C(C#N)=C(SCC(=O)OC(C)C)N1 (centres undefined)	10	-2	-13	-4.9*
Cc1ccccc1NC(=O)c1sc2nc3c(c(-c4ccco4)c2c1N)CCCC3	1	-6	-7	-4.2*
COc1ccc(S(=O)(=O)Nc2ccc(C(F)(F)F)cc2)cc1OC	11	-1	0	-4.8*
CC(=O)Nc1ccccc1-c1nc2ccc(C(=O)N3CCN(c4cc(C)ccc4C)CC3)cc2[nH]c1=O	2	1	-8	-3.7*
CC(C)(C)NC(=O)CN(C(=O)Cn1nnc(-c2ccc(Cl)cc2)n1)C1CCN(Cc2ccccc2)CC1	·	·	·	-7.6*
